{
  "source": "PubChem BioAssay (NCI)",
  "note": "This is part of a sample that, as a whole, favours compounds with a hit. Of some 83,000 tested, about 20% had one in any assay.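 Cells were grown in 96-well plates and exposed to the test compound at a single concentration for 48 hours; results are reported as percent growth, with values below 10 considered active.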 Unmarked numbers belong to inactive results. Calls of active or inactive are those of the source.",
  "data": [
    {"system": "NCI/ADR-RES ovarian", "test": "NCI-60 one-dose screen, 48 h (100 = growth as untreated, 0 = no growth, -100 = all killed)", "conditions": "10 µM unless noted", "values": [
      {"smiles": "CC(C)=CCC[C@](C)(O)[C@H]1CC[C@]2(C)[C@@H]1CC[C@@H]1[C@@]3(C)C/C(=C/c4ccccc4)C(=O)C(C)(C)[C@@H]3CC[C@]12C", "growth": "100%"},
      {"smiles": "O=C1Nc2ccccc2/C1=C\\c1c(-c2ccc(F)cc2)nc2ccccn12", "growth": "35.4%"},
      {"smiles": "CC(c1ccccc1)C(C(=O)c1ccccc1)c1ccccc1", "note": "(stereo not given)", "growth": "80.3%"},
      {"smiles": "CC(=O)[C@H]1CCC/C=C/[C@@H]2C[C@H](O)C[C@H]2[C@H](O)/C=C/C(=O)O1", "growth": "3.11% (active)"},
      {"smiles": "O=C1C=CC(=O)N1c1cccc(Cl)c1", "growth": "98.3%"},
      {"smiles": "COc1cc(/C=C\\c2cc(/C=C\\c3ccc(O)c(OC)c3)n(C(=O)COc3ccccc3)n2)ccc1O", "growth": "20.4%"},
      {"smiles": "N#C/C(=C\\c1cccc(C#N)c1)c1ccccc1", "growth": "101%"},
      {"smiles": "COc1cc2cc(Oc3cccc(NC(=O)Nc4cc(C(F)(F)F)cc(C(F)(F)F)c4)c3)c(C)nc2cc1OC", "growth": "7.03% (active)"},
      {"smiles": "Cc1ccc(-n2nc3c(c(C#N)c2=O)CC(c2ccccc2[N+](=O)[O-])C([N+](=O)[O-])=C3O)cc1", "note": "(stereo not given)", "growth": "99.8%"},
      {"smiles": "CCN(c1ccccc1)S(=O)(=O)c1cc([N+](=O)[O-])ccc1Cl", "growth": "42.2%"},
      {"smiles": "Cc1cc(Cl)nc(N(CCNc2ccnc3cc(Cl)ccc23)Cc2ccccn2)n1", "growth": "47.5%"},
      {"smiles": "CSc1nc2sc3cccc(Cl)c3n2c(=N)c1C#N", "growth": "103%"},
      {"smiles": "COc1ccc(C(=O)CC#N)cc1", "growth": "111%"},
      {"smiles": "COC(=O)C(CC=O)C(=O)C(=O)Nc1cccc(C(F)(F)F)c1", "note": "(stereo not given)", "growth": "107%"},
      {"smiles": "COc1cc(/C=C\\c2cc(OC)c(OC)c(OC)c2)cc(N)c1OC", "growth": "69.7%"},
      {"smiles": "CC1(C)NCCC[C@]2(C)[C@H]3CC[C@@H]4[C@H]5[C@H](C(=O)/C=C/c6ccco6)CC[C@]5(CO)CC[C@@]4(C)[C@]3(C)CC[C@@H]12", "growth": "95.2%"},
      {"smiles": "O=C(/C=C/c1c(-c2ccc(Cl)cc2)nn(-c2ccccc2)c1C(F)(F)F)c1ccc(Cl)cc1", "growth": "97.4%"},
      {"smiles": "Cn1cc(-c2csc(-c3c[nH]c4ccccc34)n2)c2ccnc(Cl)c21", "growth": "81.8%"},
      {"smiles": "O=C1CC(=O)OC(c2ccc([N+](=O)[O-])cc2)O1", "growth": "-44.3% (active)"},
      {"smiles": "C=CCn1c(-c2ccc(-c3nc4ccc(C)cc4[nH]3)cc2)n[nH]c1=S", "growth": "108%"},
      {"smiles": "Cn1cc(-c2nc(-c3c[nH]c4c(Cl)nccc34)cs2)c2cc(Br)ccc21", "growth": "97.6%"},
      {"smiles": "COc1cc(C2C3=C(COC3=O)N(CCO)c3cc4c(cc32)OCO4)cc(OC)c1OC", "note": "(stereo not given)", "growth": "27.2%"},
      {"smiles": "COc1cc(NC(=O)CSc2nc3ccc(C)cc3c(=O)n2Cc2ccccc2)cc(OC)c1OC", "growth": "66.3%"},
      {"smiles": "N#Cc1c(-c2cccc([N+](=O)[O-])c2)nc(SCC(=O)c2ccc(Cl)cc2)[nH]c1=O", "growth": "97.2%"},
      {"smiles": "COc1cc(CC(=O)n2ncc3ccc(N)cc32)cc(OC)c1OC", "growth": "90.1%"},
      {"smiles": "COc1cc(C2C3=C(COC3=O)N(CCO)c3cc4c(cc32)CCC4)cc(OC)c1OC", "note": "(stereo not given)", "growth": "-74.5% (active)"},
      {"smiles": "Cc1ccc(-c2nc3ccccn3c2/C=C2/C(=O)Nc3cc(Cl)ccc32)cc1", "growth": "27%"},
      {"smiles": "CCNc1nc2ccc(Nc3ccnc4cc(Cl)ccc34)cc2[nH]1", "growth": "95.8%"},
      {"smiles": "N#CC(C(=O)/C(=N/NC(=O)c1ccccc1O)C(C#N)c1ccccc1)c1ccccc1", "note": "(stereo not given)", "growth": "44.5%"},
      {"smiles": "C#Cc1cccc(NC(=O)c2cccc(NC(=O)CCl)c2)c1", "growth": "-11.5% [8.25 µM] (active)"},
      {"smiles": "Cc1nc2ccc(Cl)cn2c1-c1nnc(SCc2ccc([N+](=O)[O-])cc2)o1", "growth": "36.1%"},
      {"smiles": "Cc1c2cc[nH]c(=O)c2c(C)c2c1[nH]c1cc(OCCN3CCN(C)CC3)ccc12", "growth": "23.2%"},
      {"smiles": "Cc1cc2c(c(C)c1Cl)C(=O)/C(=C/c1ccc(O)c(O)c1)O2", "growth": "104%"},
      {"smiles": "O=C1/C=C/[C@@H](O)[C@@H]2C[C@@H](O)C[C@H]2/C=C/CCC[C@H](CCc2ccc3ncccc3c2)O1", "growth": "2.87% (active)"},
      {"smiles": "COc1ccc(-c2cnc3c(-c4cccc5ncccc45)cnn3c2)cc1", "growth": "45.4%"}
    ]}
  ]
}
